# From PubChem BioAssay (NCI)
# About 79,000 compounds went through this panel and 15% of them were active in at least one assay; those are over-represented in the sample as a whole. Unmarked numbers belong to inactive results. Calls of active or inactive are those of the source. Cut-off read from the data, not from the text of the source: active = growth inhibition above about 70%; inactive = the rest.
# Experiments:
# [1] = NCI Yeast Anticancer Drug Screen. Data for the rad50 strain (AID 155);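 note: 0% = growth of vehicle-only cultures of the same strain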; conditions: S. cerevisiae rad50 strain growth inhibition, hits give high values
# In short: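 Cells are treated with compound, grown, and their growth is then scored against vehicle-only cultures of the same repair-deficient yeast strain.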
# [2] = NCI Yeast Anticancer Drug Screen. Data for the mec2-1 strain (AID 157); conditions: S. cerevisiae mec2-1 strain, hits give high values
# In short: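 Yeast mec2-1 mutant treated with compound. Readout: growth inhibition vs vehicle controls.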
# [3] = NCI Yeast Anticancer Drug Screen. Data for the sgs1 mgt1 strain (AID 161);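 note: 0% = growth of cultures given vehicle only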; conditions: S. cerevisiae sgs1 mgt1 strain, hits give high values
# In short: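 Test agents were incubated with a DNA-repair-mutant yeast strain. Growth was then read and compared against vehicle-treated controls.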
# [4] = NCI Yeast Anticancer Drug Screen. Data for the cln2 rad14 strain (AID 165);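 note: 0% = growth equal to vehicle treated cultures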; conditions: S. cerevisiae cln2 rad14 strain, hits give high values
# In short: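 cln2 rad14 yeast strain; compound exposure; growth inhibition read vs vehicle controls.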
# [5] = NCI Yeast Anticancer Drug Screen. Data for the bub3 strain (AID 167); conditions: S. cerevisiae bub3 mutant strain, hits give high values
# In short: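 Part of a panel of yeast mutants defective in DNA damage repair or cell cycle regulation. Each strain is grown with compound, and inhibition is calculated relative to solvent-treated cultures.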
# [6] = NCI Yeast Anticancer Drug Screen. Data for the mlh1 rad18 strain (AID 175); conditions: S. cerevisiae mlh1 rad18 strain growth inhibition, hits give high values
# In short: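 Yeast w/ defined DNA-repair lesions; compound exposure; growth vs vehicle controls → % inhibition.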
# [7] = at 5.0 µM (retest, dose inferred, filed as 0.5)
# [8] = at 50.0 µM (retest, dose inferred, filed as 5.0)
SMILES,"growth inhibition [1, 7]","growth inhibition [1, 8]",growth inhibition ([1]; at 50.0 µM),"growth inhibition [2, 7]","growth inhibition [2, 8]",growth inhibition ([2]; at 50.0 µM),"growth inhibition [3, 7]","growth inhibition [3, 8]",growth inhibition ([3]; at 50.0 µM),"growth inhibition [4, 7]","growth inhibition [4, 8]",growth inhibition ([4]; at 50.0 µM),"growth inhibition [5, 7]","growth inhibition [5, 8]",growth inhibition ([5]; at 50.0 µM),"growth inhibition [6, 7]","growth inhibition [6, 8]",growth inhibition ([6]; at 50.0 µM)
CCOC(=O)c1cc(CC)sc1NC(=O)CC(C)=O,42%,58%,46%,35%,53%,17.9%,42%,56%,57.2%,38%,44%,59.5%,44%,78% (active),70.8% (active),46%,71% (active),61.1%
CCC(C)(O)Cc1ccc(Cl)cc1 (stereo unspecified),4%,-3%,-14.7%,1%,-2%,41.9%,0%,-1%,1.65%,3%,-5%,-39.8%,-6%,-7%,-23.3%,3%,-5%,-6.8%
C/C(=N\NC(=S)N1CC2CCC(CC2)C1)c1ccccn1,33%,65%,86.7% (active),13%,73% (active),89.7% (active),26%,76% (active),88.8% (active),23%,81% (active),79.1% (active),21%,80% (active),88.7% (active),25%,68%,92.3% (active)
S=C(S)OCN1CCOCC1,80% (active),32%,98.1% (active),59%,23%,98.2% (active),70% (active),28%,96.8% (active),58%,20%,97.3% (active),55%,27%,98.8% (active),51%,35%,98.2% (active)
C=[CH][Sn]([CH]=C)([O]c1cccc2cccnc12)[O]c1cccc2cccnc12,27%,36%,87.3% (active),25%,34%,92.7% (active),91% (active),98% (active),82.8% (active),,,,87% (active),98% (active),89.8% (active),30%,60%,87.7% (active)
COc1c(C)c2c(c(O)c1C/C=C(\C)CCC(=O)O)C(=O)OC2,31%,86% (active),85.3% (active),11%,88% (active),90.9% (active),30%,90% (active),92.2% (active),,,,17%,91% (active),89.2% (active),38%,92% (active),
O=C1C=CC(=O)N1c1cc(Cl)c(Cl)cc1Cl,32%,86% (active),91.6% (active),51%,98% (active),27.1%,101% (active),100% (active),,89% (active),100% (active),,101% (active),100% (active),,32%,99% (active),91.5% (active)
